Measurements from PubChem BioAssay (NCATS).
“And” between values parts separate entries of the source, which are not always exact repeats. Equal values may be shown once. Records with an inconclusive call do not appear. The source made the active and inactive calls. The call rests on the fitted dose curve; in most records, active means well fitted curve in the direction sought with a large enough effect; inconclusive means small, poorly fitted or top-dose-only effect, or another doubt; inactive means no such curve, though single readings can be large; an effect the other way counts as inactive or inconclusive.

Assays:
[1] = target: Glutathione peroxidase 1 (Homo sapiens) (UniProt P07203); assay: Primary qHTS Assay for Inhibitors of Recombinant Selenoprotein Glutathione Peroxidase 1 (GPX1) (AID 1845191); further: nearly all actives have a fitted effect of over 65% in size; on activity, negative = inhibition: on the % scale 0 is the no-effect control and ±100 the full control effect
Method in brief: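 Recombinant GPX1 (10 nM final) was preincubated with compound for 30 min at room temperature, then reacted with 1 mM GSH, 0.5 mM CHP, 0.5 mM NADPH and 100 nM glutathione reductase; NADPH fluorescence (340/450 nm) was read at 0 and 15 min.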

[2] = target: Phospholipid hydroperoxide glutathione peroxidase GPX4 (Homo sapiens) (UniProt P36969); assay: Primary qHTS Assay for Inhibitors of Recombinant Selenoprotein Glutathione Peroxidase 4 (GPX4) (AID 1845192); further: nearly all actives have a fitted effect of over 65% in size; on activity change, negative = inhibition: series mostly up to about 50 µM; on the % scale 0 is the no-effect control and ±100 the full control effect
Method in brief: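 GR-coupled readout: 100 nM GR, 1 mM GSH, 0.5 mM NADPH; NADPH fluorescence (ex 340/em 450 nm) read at t=0 and after 15 min RT. GPX4 200 nM, preincubated 30 min with compound; substrate 0.5 mM CHP.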

[3] = target: Luciferin 4-monooxygenase (Photinus pyralis) (UniProt P08659); assay: Primary firefly luciferase (FLuc) qHTS assay for identification of artifact compounds. (AID 1845220); further: nearly all actives have a fitted effect of over 60% in size;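 on activity change, negative = inhibition: series mostly up to about 54 µM; plate controls were DMSO vehicle for no effect and no enzyme for full effect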
Method in brief: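 Reaction readout was CCD-imaged luminescence, taken 5 min after adding 10 nM purified firefly enzyme to compound-treated wells holding 10 uM luciferin and ATP in pH 7.6 buffer.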

[4] = Primary fluorescence-based thiol-reactive (MSTI) qHTS assay for identification of artifact compounds. (AID 1845221); further: nearly all actives have a fitted effect of over 65% in size; further: potency means the concentration at half of the fitted maximal effect;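 on activity change, negative = thiol reactive: series mostly up to about 54 µM; thiol-reactive compounds lower the probe fluorescence signal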
Method in brief: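 MSTI probe at 4 uM final in 2% DMSO/PBS pH 7.4; compounds, 1 h at room temperature in dark. Fluorescence Ex/Em 525/598 nm, normalised to Acetyl-MSTI and MSTI, fitted to 4-parameter Hill.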

[5] = test system: Nanoluciferase (engineered Oplophorus gracilirostris luciferase); assay: Primary Nanoluciferase (NLuc) qHTS assay for identification of artifact compounds. (AID 1845222); further: potency means the concentration at half of the fitted maximal effect;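 on activity, negative = inhibition: NLuc secreted into diluted conditioned medium of S16 cells; series mostly up to about 54 µM; 0% = DMSO and -100% = no enzyme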
Method in brief: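 Concentration-response data were obtained by luminescence after 5 min with Nano-Glo substrate at 1:100. The enzyme was diluted S16 NLuc-expressing cell medium, preincubated with compound for 15 min at RT. Curves were fitted with a 4-parameter Hill model.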

Phospholipid hydroperoxide glutathione peroxidase GPX4 (Homo sapiens), sequence (P36969 whole entry, looked up): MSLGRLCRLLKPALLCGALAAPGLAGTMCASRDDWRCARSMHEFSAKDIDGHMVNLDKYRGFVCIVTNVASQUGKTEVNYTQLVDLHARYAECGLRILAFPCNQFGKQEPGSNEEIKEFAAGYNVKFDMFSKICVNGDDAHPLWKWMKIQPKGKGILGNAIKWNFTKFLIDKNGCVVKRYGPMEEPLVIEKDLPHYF
Glutathione peroxidase 1 (Homo sapiens), sequence (P07203 whole entry, looked up): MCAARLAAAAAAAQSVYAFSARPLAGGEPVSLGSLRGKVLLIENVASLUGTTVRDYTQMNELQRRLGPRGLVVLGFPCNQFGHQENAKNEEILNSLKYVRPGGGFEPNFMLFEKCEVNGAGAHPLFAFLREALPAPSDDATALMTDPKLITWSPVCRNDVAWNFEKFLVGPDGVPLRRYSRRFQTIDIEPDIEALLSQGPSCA

C[C@]1(OC(=O)/C=C/c2ccccc2)C[C@H](O)[C@]2(O)C=CO[C@@H](O[C@@H]3O[C@H](CO)[C@@H](O)[C@H](O)[C@H]3O)C12 (some centres undefined)
inactive: Potency [1] | Potency [2] | Potency [3] | Potency [4]

C[C@@H]1CC[C@]2(C)C3(C)CC[C@@]2(OC3=O)[C@@]12C[C@H](c1ccoc1)OC2=O
inactive: Potency [1] | Potency [2] | Potency [3] | Potency [4]

C=C[C@@]1(C)CC(=O)C2[C@](C)(O1)[C@@H](OC(C)=O)[C@@H](O)[C@H]1C(C)(C)CCC[C@]21C (some centres undefined)
inactive: Potency [1] | Potency [2] | outcome [3] inactive [at 11.6 µM] | activity change, negative = thiol reactive [4] 58.5% [at 11.5 µM] | activity, negative = inhibition [5] 3.51% [at 11.6 µM]

CCC(=O)NS(=O)(=O)c1ccc(-c2c(-c3ccccc3)noc2C)cc1
inactive: Potency [1] | Potency [2] | Potency [3] | Potency [4]

COc1c(C)c(C(=O)c2ccc(N)c(C(=O)O)c2)n2ccccc12
active: Potency [4] 4.74 µM and 5.32 µM | Potency [5] 9.53 µM
inactive: Potency [1] | Potency [2] | Potency [3]

CCn1cc(C2=NOC(C(=O)Nc3c(C)n(C)n(-c4ccccc4)c3=O)C2)c(C)n1 (centres undefined)
inactive: Potency [1] | Potency [2] | Potency [3] | Potency [4]

NS(=O)(=O)NCCNc1nonc1C(=Nc1ccc(F)c(Br)c1)NO
inactive: Potency [1] | Potency [2] | Potency [3] | Potency [4]

COc1ccc([C@@H]2N[C@H](C(=O)O)Cc3c2[nH]c2ccccc32)cc1CN1CCN(c2ccccc2F)CC1
inactive: Potency [1] | Potency [2] | Potency [3] | Potency [4]

O=C1N(CC2CCCCN2)CCN1c1ccccc1 (centres undefined)
inactive: Potency [1] | Potency [2] | Potency [3] | Potency [4] | Potency [5]

C/C=C(\C)C(=O)O[C@@H]1CC2[C@@H](CC=C3C[C@@H](O[C@H]4C[C@H](OC)[C@H](O[C@H]5C[C@H](OC)[C@H](O[C@H]6C[C@H](OC)[C@H](O[C@H]7C[C@@H](OC)[C@H](O[C@@H]8O[C@H](CO)[C@@H](O)[C@H](O)[C@H]8O)[C@@H](C)O7)[C@@H](C)O6)[C@@H](C)O5)[C@@H](C)O4)CC[C@@]32C)[C@@]2(O)CC[C@H](C(C)=O)[C@@]12C (some centres undefined)
inactive: activity, negative = inhibition [1] -14% [at 9.52 µM] | activity change, negative = inhibition [2] -7.77% [at 9.73 µM] | activity change, negative = inhibition [3] 2.2% [at 11.6 µM] | activity change, negative = thiol reactive [4] 10.3% [at 11.5 µM] | activity, negative = inhibition [5] 4.8% [at 11.6 µM]

COc1cc(C[C@H]2COC(=O)[C@@H]2Cc2ccc(O)c(OC)c2)ccc1O
active: Potency [4] 14.7 µM
inactive: Potency [1] | Potency [2] | Potency [3]

CC1CCC2(C)C(CC(O)C(O)C23CO3)C1(C)CCC1=CC(O)OC1=O (centres undefined)
inactive: Potency [1] | Potency [2] | Potency [3] | Potency [4] | Potency [5]

CC(C)(O)C1=CCC23COC(C2)C(O)(C(=O)O)CCC13 (centres undefined)
inactive: Potency [1] | Potency [2] | Potency [3] | Potency [4] | Potency [5]

CC(=O)O[C@@]1(C)C[C@@H](O)[C@]2(O)C=CO[C@@H](O[C@@H]3O[C@H](CO)[C@@H](O)[C@H](O)[C@H]3O)[C@@H]21
inactive: Potency [1] | Potency [2] | Potency [3] | Potency [4]

Cc1c(N2C(=O)c3ccc(C(=O)O)cc3C2=O)c(=O)n(-c2ccccc2)n1C
inactive: Potency [1] | Potency [2] | Potency [3] | Potency [4] | Potency [5]

Clc1ccc(CN[C@H]2CCN(c3ncc(Br)cn3)C2)c(Cl)c1
inactive: Potency [1] | Potency [2] | Potency [3] | Potency [4] | Potency [5]

CC(=O)c1c(O)cc2cccc3c2c1CC(C)(O)O3 (centres undefined)
inactive: Potency [1] | Potency [2] | Potency [3]
active: Potency [4] 5.32 µM

CC1OC(O[C@H]2[C@@H](O)C[C@@]3(C)C([C@H](O)C[C@]4(C)C3CC=C3C5CC(C)(C)CC[C@]5(C(=O)OC5OC(CO)C(O)C(O)C5OC5OCC(OC6OCC(OC7OCC(O)C(O)C7O)C(O)C6O)C(OC6OCC(O)(CO)C6O)C5O)CC[C@]34C)[C@]2(C)CO)C(O)C(O)C1O (some centres undefined)
inactive: activity, negative = inhibition [1] -3.12% [at 9.52 µM] | activity change, negative = inhibition [2] -6.84% [at 9.73 µM] | activity change, negative = inhibition [3] 2.08% [at 11.6 µM] | activity change, negative = thiol reactive [4] 280% [at 11.5 µM] | activity, negative = inhibition [5] 3.85% [at 11.6 µM]

Cc1nc2c(-c3cnc(N)nc3)nc(N3CCOCC3)nc2n1C(C)C
inactive: Potency [1] | Potency [2] | Potency [3] | Potency [4] | Potency [5]

Cc1nn(C)c2c1C(c1ccc(C(F)(F)F)cc1)C(C#N)=C(N)O2 (centres undefined)
inactive: Potency [1] | Potency [2] | Potency [3]
active: Potency [4] 6.7 µM

Cc1nn(C)c(COc2ccc(N3CCN(S(=O)(=O)N(C)C)CC3)cc2)c1-c1cccc2c(CCCOc3cccc4ccccc34)c(C(=O)O)n(CCN3CCOCC3)c12
inactive: Potency [1] | Potency [2] | Potency [3] | Potency [4] | Potency [5]

CCCCCCc1cccc(NC(=O)[C@H](N)CCP(=O)(O)O)c1
inactive: Potency [1] | Potency [2] | activity change, negative = inhibition [3] 2.4% [at 11.6 µM] | activity change, negative = thiol reactive [4] 1.56% [at 11.5 µM] | activity, negative = inhibition [5] 4.9% [at 11.6 µM]

O=C(c1ccccn1)c1cnn2c(-c3ccncc3)ccnc12
inactive: Potency [1] | Potency [2] | Potency [3] | Potency [4] | Potency [5]

C[C@@]12C[C@]3(O)O[C@H](O1)[C@]1(COC(=O)c4ccccc4)[C@H]3C[C@@]12O[C@@H]1O[C@H](COC(=O)c2ccccc2)[C@@H](O)[C@H](O)[C@H]1O
inactive: Potency [1] | Potency [2] | Potency [3] | Potency [4]

CC(C)=CCC/C(C)=C/CC/C(C)=C/CC[C@]1(C)CCc2cc(O)cc(C)c2O1
inactive: Potency [1] | Potency [2] | Potency [3] | Potency [4] | Potency [5]

C=C1CC2C3(C)C(O)CC(=O)C(C)(C)C3C(OC(C)=O)C(OC(C)=O)C2(C)C2C(=O)OC(C)(C(=O)OC)C(=O)C12C (centres undefined)
inactive: Potency [1] | Potency [2] | Potency [3] | Potency [4] | Potency [5]

COc1c(C)c(OCC=C(C)C)cc2c1C(=O)NC2=O
inactive: Potency [1] | Potency [2] | Potency [3] | Potency [4] | Potency [5]

C/C=C1\[C@H](O[C@@H]2O[C@H](CO)[C@@H](O)[C@H](O)[C@H]2O)OC=C(C(=O)OC)[C@H]1CC(=O)OC
inactive: Potency [1] | Potency [2] | Potency [3] | Potency [4] | Potency [5]

COC(=O)[C@H](CC1C=NC=N1)NCC12CC3CC(CC(C3)C1)C2 (some centres undefined)
inactive: Potency [1] | Potency [2] | Potency [3] | Potency [4] | Potency [5]

CC1=CCC2C(C)(CO)CCCC2(C)C1CC12OC1C(O)C(CO)=CC2O (centres undefined)
inactive: Potency [1] | Potency [2] | Potency [3] | Potency [4] | Potency [5]

O=C(O[C@H]1[C@@H]2C[C@@H]3OC[C@@](O)([C@H]2[C@H](O[C@@H]2O[C@H](CO)[C@@H](O)[C@H](O)[C@H]2O)O3)[C@@H]1O)c1ccccc1
inactive: Potency [1] | Potency [2] | Potency [3] | Potency [5]
active: Potency [4] 5.19 µM

CC1=CC(=O)OC(C)(CC(C)(O)C(=O)O)C1 (centres undefined)
inactive: Potency [1] | Potency [2] | Potency [3] | Potency [4] | Potency [5]

CC(C)c1ccc(CC(=O)N2CCC[C@@H](c3cccc(OC(C)(C)C(=O)O)c3)C2)cc1
inactive: Potency [1] | Potency [2] | Potency [3] | Potency [4] | Potency [5]

COc1c2c(c(C)c3c1C(=O)OC3)O[C@@]1(C)C[C@@H](O)[C@]34O[C@](OC)(CC[C@]3(C)[C@H]1C2)OC4(C)C
inactive: Potency [1] | Potency [2] | Potency [3] | Potency [4] | Potency [5]

CC1(C)CC2C(O)C3=C(CC(C)(O)C2C1)C(=O)OC3O (centres undefined)
inactive: Potency [1] | Potency [2] | Potency [3] | Potency [4] | Potency [5]

COc1cccc2c1CCC[C@H]2CN(C)CCc1ccc2ccoc2c1
inactive: Potency [1] | Potency [2] | Potency [3] | Potency [4] | Potency [5]

CC(C)=CCCC1(C)Oc2cc3c(c4c2C2C(O4)C(C)(O)CCC21)CN(C(CCC(=O)O)C(=O)O)C3=O (centres undefined)
inactive: Potency [1] | Potency [2] | Potency [3] | Potency [4] | Potency [5]

C/C(=C/CCC(CO)C1CCC2(C)C3CCC4C(C)(C)C(OC5OC(CO)C(O)C(O)C5O)CC(O)C45CC35CCC12C)COC1OC(CO)C(O)C(O)C1O (centres undefined)
inactive: Potency [1] | Potency [2] | Potency [3] | Potency [4] | Potency [5]

C=C(C(=O)O)[C@@H]1CC=C2CCC[C@H](C)[C@@]2(C)C1
inactive: Potency [1] | Potency [2] | Potency [3] | Potency [4] | Potency [5]

C=C1C(OC(C)=O)C(=O)C2C(C)(C)C(OC(C)=O)CCC2(C)C1CC(OC(C)=O)/C(C)=C/COC(C)=O (centres undefined)
inactive: Potency [1] | Potency [2] | Potency [3] | Potency [4] | Potency [5]

CC(C)(O)c1ccc2c(c1)C(=O)CC1[C@](C)(CO)CCC[C@]21C (some centres undefined)
inactive: Potency [1] | Potency [2] | Potency [3] | Potency [5]
active: Potency [4] 13.1 µM

CC1(C)CCC2(C(=O)OC3OC(COC4OC(CO)C(O)C(O)C4O)C(O)C(O)C3O)CCC3(C)C(=CCC4C5(C)CCC(O)C(C)(C(=O)O)C5CCC43C)C2C1O (centres undefined)
inactive: Potency [1] | Potency [2] | activity change, negative = inhibition [3] 2.78% [at 11.6 µM] | activity change, negative = thiol reactive [4] 16.4% [at 11.5 µM] | activity, negative = inhibition [5] 2.66% [at 11.6 µM]

CC(=O)OC[C@@]12[C@H](O)C[C@]3(C)C(=CCC4[C@@]5(C)CC[C@H](O[C@@H]6O[C@H](C(=O)O)[C@@H](O[C@@H]7O[C@H](CO)[C@@H](O)[C@H](O)[C@H]7O)[C@H](O)[C@H]6O[C@@H]6O[C@H](CO)[C@@H](O)[C@H](O)[C@H]6O)[C@](C)(CO)C5CC[C@]43C)[C@@H]1CC(C)(C)[C@@H](OC(C)=O)[C@@H]2O (some centres undefined)
inactive: Potency [1] | Potency [2] | outcome [3] inactive [at 11.6 µM] | activity change, negative = thiol reactive [4] 182% [at 11.5 µM] | activity, negative = inhibition [5] 3.06% [at 11.6 µM]

COc1ccccc1[C@@H]1C2=C(CC(C)(C)CC2=O)Nc2n[nH]c(C(F)(F)F)c21
inactive: Potency [1] | Potency [2] | Potency [3] | Potency [4] | Potency [5]

COc1ccccc1-n1c(SCC(=O)Nc2nc3ccc(C)cc3s2)nc2c(c1=O)SCC2
inactive: Potency [1] | Potency [2] | Potency [3] | Potency [4] | Potency [5]
